PubChem BioAssay AID1159580 (chemical genetic matrix, 2015)
Screen size: about 5,500 compounds; about 2,000 (36%) were called active. Inconclusive results (about 18%) are left out. Cut-off read from the data, not from the text of the source: active = normalized growth mostly below about 0.91 (no sharp cut-off); inconclusive = no clear call, values can overlap the other calls; inactive = mostly above about 0.92. The list shows a part of the results.

Assay: chemical genetic growth profiling, strain panel (AID 1159580);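 note: tested at 20 µM; growth read once vehicle control cultures reached saturation at 30 °C; 1 = growth at the plate median or of vehicle wells; lower values mean less growth of the strain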
Conditions: growth OD

Measured: normalized growth

NC(=O)N1c2ccccc2CC(=O)c2ccccc21
inactive: S. cerevisiae deletion strains, locus YKL009W, strain mrt4, stronger effect = lower value 1.01 | S. cerevisiae deletion strains, locus YKL068W, stronger effect = lower value 0.994 | S. cerevisiae deletion strains, locus YKL085W, strain MDH1 (second series), stronger effect = lower value 1.02 | S. cerevisiae deletion strains, locus YKL085W, strain MDH1, stronger effect = lower value 1.02 | S. cerevisiae deletion strains, locus YKL160W, strain elf1, stronger effect = lower value 1.05 | S. cerevisiae deletion strains, locus YKL190W, strain CNB1, stronger effect = lower value 1 | S. cerevisiae deletion strains, locus YKR001C, strain vps1, stronger effect = lower value 0.969 | S. cerevisiae deletion strains, locus YKR026C, strain gcn3, stronger effect = lower value 0.972 | S. cerevisiae deletion strains, locus YKR091W, strain srl3, stronger effect = lower value 0.989 | S. cerevisiae deletion strains, locus YLL001W, strain dnm1, stronger effect = lower value 0.969 | S. cerevisiae deletion strains, locus YLL026W, stronger effect = lower value 0.988 | S. cerevisiae deletion strains, locus YLL041C, strain sdh2, stronger effect = lower value 0.982 | S. cerevisiae deletion strains, locus YLR027C, strain aat2, stronger effect = lower value 0.999 | S. cerevisiae deletion strains, locus YLR039C, strain RIC1, stronger effect = lower value 0.972 | S. cerevisiae deletion strains, locus YLR058C, strain SHM2, stronger effect = lower value 0.988 | S. cerevisiae deletion strains, locus YLR102C, strain apc9, stronger effect = lower value 0.979 | S. cerevisiae deletion strains, locus YLR113W, strain HOG1, stronger effect = lower value 0.96 | S. cerevisiae deletion strains, locus YLR221C, strain rsa3, stronger effect = lower value 0.962 | S. cerevisiae deletion strains, locus YLR258W, strain gsy2, stronger effect = lower value 1.01 | S. cerevisiae deletion strains, locus YLR262C, strain YPT6 (second series), stronger effect = lower value 1.01 | S. cerevisiae deletion strains, locus YLR262C, strain YPT6, stronger effect = lower value 1.01 | S. cerevisiae deletion strains, locus YLR268W, strain sec22, stronger effect = lower value 1 | S. cerevisiae deletion strains, locus YLR320W, strain mms22, stronger effect = lower value 0.945 | S. cerevisiae deletion strains, locus YLR330W, strain CHS5, stronger effect = lower value 0.989 | S. cerevisiae deletion strains, locus YLR342W, strain FKS1 (second series), stronger effect = lower value 0.949 | S. cerevisiae deletion strains, locus YLR342W, strain FKS1, stronger effect = lower value 0.998 | S. cerevisiae deletion strains, locus YLR357W, strain rsc2, stronger effect = lower value 0.993 | S. cerevisiae deletion strains, locus YLR370C, strain arc18, stronger effect = lower value 1 | S. cerevisiae deletion strains, locus YLR371W, strain rom2, stronger effect = lower value 0.969 | S. cerevisiae deletion strains, locus YLR384C, strain iki3, stronger effect = lower value 0.983 | S. cerevisiae deletion strains, locus YLR418C, strain cdc73, stronger effect = lower value 1.01 | S. cerevisiae deletion strains, locus YML016C, strain PPZ1, stronger effect = lower value 0.985 | S. cerevisiae deletion strains, locus YML032C, strain rad52, stronger effect = lower value 0.96 | S. cerevisiae deletion strains, locus YML120C, strain ndi1, stronger effect = lower value 0.949 | S. cerevisiae deletion strains, locus YML124C, strain tub3, stronger effect = lower value 0.979 | S. cerevisiae deletion strains, locus YMR058W, strain fet3, stronger effect = lower value 0.978 | S. cerevisiae deletion strains, locus YMR078C, strain ctf18, stronger effect = lower value 0.973 | S. cerevisiae deletion strains, locus YMR125W, strain sto1, stronger effect = lower value 0.971 | S. cerevisiae deletion strains, locus YMR129W, stronger effect = lower value 0.992 | S. cerevisiae deletion strains, locus YMR205C, strain PFK2, stronger effect = lower value 0.96 | S. cerevisiae deletion strains, locus YMR223W, strain ubp8, stronger effect = lower value 0.962 | S. cerevisiae deletion strains, locus YMR231W, strain pep5, stronger effect = lower value 0.971 | S. cerevisiae deletion strains, locus YMR263W, strain SAP30, stronger effect = lower value 1.02 | S. cerevisiae deletion strains, locus YMR307W, strain GAS1, stronger effect = lower value 0.881 | S. cerevisiae deletion strains, locus YNL067W, strain RPL9B, stronger effect = lower value 1.02 | S. cerevisiae deletion strains, locus YNL071W, strain lat1, stronger effect = lower value 0.979 | S. cerevisiae deletion strains, locus YNL128W, strain TEP1, stronger effect = lower value 1.01 | S. cerevisiae deletion strains, locus YNL153C, strain GIM3, stronger effect = lower value 1.02 | S. cerevisiae deletion strains, locus YNL183C, strain NPR1, stronger effect = lower value 0.943 | S. cerevisiae deletion strains, locus YNL209W, strain ssb2, stronger effect = lower value 0.988 | S. cerevisiae deletion strains, locus YNL233W, strain BNI4, stronger effect = lower value 1 | S. cerevisiae deletion strains, locus YNL248C, strain rpa49, stronger effect = lower value 0.997 | S. cerevisiae deletion strains, locus YNL250W, strain rad50, stronger effect = lower value 0.99 | S. cerevisiae deletion strains, locus YNL271C, strain bni1, stronger effect = lower value 0.974 | S. cerevisiae deletion strains, locus YNL298W, strain CLA4, stronger effect = lower value 0.974 | S. cerevisiae deletion strains, locus YNL307C, strain MCK1, stronger effect = lower value 0.96 | S. cerevisiae deletion strains, locus YNL322C, strain KRE1 (second series), stronger effect = lower value 0.986 | S. cerevisiae deletion strains, locus YNL322C, strain KRE1, stronger effect = lower value 0.998 | S. cerevisiae deletion strains, locus YNR049C, strain mso1, stronger effect = lower value 0.991 | S. cerevisiae deletion strains, locus YNR052C, strain pop2, stronger effect = lower value 0.962 | S. cerevisiae deletion strains, locus YOL006C, strain TOP1, stronger effect = lower value 1.03 | S. cerevisiae deletion strains, locus YOL012C, strain htz1 0.873 | S. cerevisiae deletion strains, locus YOL147C, strain pex11, stronger effect = lower value 0.991 | S. cerevisiae deletion strains, locus YOR001W, strain rrp6, stronger effect = lower value 0.949 | S. cerevisiae deletion strains, locus YOR061W, strain CKA2, stronger effect = lower value 0.994 | S. cerevisiae deletion strains, locus YOR069W, strain VPS5, stronger effect = lower value 0.975 | S. cerevisiae deletion strains, locus YOR070C, strain gyp1, stronger effect = lower value 1 | S. cerevisiae deletion strains, locus YOR080W, strain dia2, stronger effect = lower value 1 | S. cerevisiae deletion strains, locus YOR083W, strain WHI5, stronger effect = lower value 0.99 | S. cerevisiae deletion strains, locus YOR106W, strain vam3, stronger effect = lower value 1.03 | S. cerevisiae deletion strains, locus YOR136W, strain idh2, stronger effect = lower value 0.98 | S. cerevisiae deletion strains, locus YOR144C, strain elg1, stronger effect = lower value 0.986 | S. cerevisiae deletion strains, locus YOR184W, strain ser1, stronger effect = lower value 0.951 | S. cerevisiae deletion strains, locus YOR231W, strain MKK1, stronger effect = lower value 0.999 | S. cerevisiae deletion strains, locus YOR265W, strain rbl2, stronger effect = lower value 0.996 | S. cerevisiae deletion strains, locus YOR270C, strain vph1, stronger effect = lower value 0.929 | S. cerevisiae deletion strains, locus YOR290C, strain snf2, stronger effect = lower value 1.02 | S. cerevisiae deletion strains, locus YOR316C, strain cot1, stronger effect = lower value 0.983 | S. cerevisiae deletion strains, locus YPL051W, strain arl3, stronger effect = lower value 1.04 | S. cerevisiae deletion strains, locus YPL055C, strain LGE1, stronger effect = lower value 1.03 | S. cerevisiae deletion strains, locus YPL078C, strain atp4, stronger effect = lower value 1.01 | S. cerevisiae deletion strains, locus YPL106C, strain sse1, stronger effect = lower value 1.01 | S. cerevisiae deletion strains, locus YPL240C, strain hsp82, stronger effect = lower value 0.986 | S. cerevisiae deletion strains, locus YPL241C, strain CIN2, stronger effect = lower value 0.996 | S. cerevisiae deletion strains, locus YPL256C, strain CLN2, stronger effect = lower value 0.992 | S. cerevisiae deletion strains, locus YPR119W, strain clb2, stronger effect = lower value 0.997 | S. cerevisiae deletion strains, locus YPR141C, strain kar3, stronger effect = lower value 0.987 | S. cerevisiae deletion strains, locus YPR163C, strain tif3, stronger effect = lower value 0.983 | S. cerevisiae deletion strains, locus YPR167C, strain met16, stronger effect = lower value 0.979 | S. cerevisiae deletion strains, strain wtn01, stronger effect = lower value 0.999 | S. cerevisiae strains, strain wild type, stronger effect = lower value 0.989
